The target in assay [1] is Ribosomal protein S6 kinase alpha-6 (Homo sapiens) (UniProt Q9UK32). As to conditions: at 1 µM.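 Further: each value is a mean inhibition of RSK4 from a GSK PKIS panel screen.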
Assay [2] has as its target T1, Serine/threonine-protein kinase Sgk1 (Homo sapiens) (UniProt O00141).
T1 sequence (whole entry): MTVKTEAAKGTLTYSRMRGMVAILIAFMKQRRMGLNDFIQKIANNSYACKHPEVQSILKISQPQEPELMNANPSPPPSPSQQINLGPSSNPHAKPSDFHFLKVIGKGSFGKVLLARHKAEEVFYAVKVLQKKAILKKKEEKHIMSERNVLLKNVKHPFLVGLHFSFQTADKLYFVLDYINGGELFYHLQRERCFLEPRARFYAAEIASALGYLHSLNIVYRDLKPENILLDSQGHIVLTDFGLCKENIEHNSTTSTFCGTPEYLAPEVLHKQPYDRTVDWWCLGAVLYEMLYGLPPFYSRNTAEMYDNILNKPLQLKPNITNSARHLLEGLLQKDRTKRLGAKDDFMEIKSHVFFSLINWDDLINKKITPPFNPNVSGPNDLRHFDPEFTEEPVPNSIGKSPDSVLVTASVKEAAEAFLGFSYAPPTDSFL
As to conditions: at 0.1 µM.

Assay [3] deals with T1, Serine/threonine-protein kinase Sgk1 (Homo sapiens). As to conditions: at 1 µM.
Assay [4] deals with T2, Serine/threonine-protein kinase Sgk2 (Homo sapiens) (UniProt Q9HBY8).
T2 sequence (whole entry): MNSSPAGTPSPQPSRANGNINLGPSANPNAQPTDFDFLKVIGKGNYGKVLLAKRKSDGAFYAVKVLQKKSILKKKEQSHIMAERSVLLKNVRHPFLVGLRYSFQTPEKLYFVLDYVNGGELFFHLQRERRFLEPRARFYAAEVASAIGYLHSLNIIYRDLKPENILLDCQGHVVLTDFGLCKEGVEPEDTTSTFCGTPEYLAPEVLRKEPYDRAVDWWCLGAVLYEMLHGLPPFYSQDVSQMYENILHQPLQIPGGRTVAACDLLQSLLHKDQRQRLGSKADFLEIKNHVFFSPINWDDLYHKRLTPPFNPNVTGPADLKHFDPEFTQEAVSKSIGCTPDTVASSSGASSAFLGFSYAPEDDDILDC
As to conditions: at 0.1 µM.

The target in assay [5] is T2, Serine/threonine-protein kinase Sgk2 (Homo sapiens). As to conditions: at 1 µM.
Assay [6] concerns the target T3, Serine/threonine-protein kinase Sgk3 (Homo sapiens) (UniProt Q96BR1).
T3 sequence (whole entry): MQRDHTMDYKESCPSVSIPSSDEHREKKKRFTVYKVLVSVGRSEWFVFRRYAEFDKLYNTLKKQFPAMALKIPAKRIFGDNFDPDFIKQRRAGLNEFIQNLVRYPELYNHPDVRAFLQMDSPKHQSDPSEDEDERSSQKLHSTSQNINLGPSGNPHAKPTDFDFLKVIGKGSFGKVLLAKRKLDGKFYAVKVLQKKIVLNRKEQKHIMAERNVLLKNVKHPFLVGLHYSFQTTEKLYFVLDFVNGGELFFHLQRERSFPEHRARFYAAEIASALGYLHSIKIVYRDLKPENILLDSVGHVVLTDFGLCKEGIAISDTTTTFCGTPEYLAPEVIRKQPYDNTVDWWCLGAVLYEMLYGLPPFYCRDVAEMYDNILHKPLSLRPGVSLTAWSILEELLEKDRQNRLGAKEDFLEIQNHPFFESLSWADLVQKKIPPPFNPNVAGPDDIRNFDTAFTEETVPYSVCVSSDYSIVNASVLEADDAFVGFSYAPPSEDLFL
As to conditions: at 0.1 µM.

Assay [7] deals with T3, Serine/threonine-protein kinase Sgk3 (Homo sapiens). As to conditions: at 1 µM.
Assay [8] has as its target 5'-AMP-activated protein kinase catalytic subunit alpha-1 (Homo sapiens) (UniProt Q13131). As to conditions: at 0.1 µM.
For assay [9] the target is unchanged. As to conditions: at 1 µM.
The target in assay [10] is 5'-AMP-activated protein kinase catalytic subunit alpha-2 (Homo sapiens) (UniProt P54646). As to conditions: at 0.1 µM.
5'-AMP-activated protein kinase catalytic subunit alpha-2 (Homo sapiens), sequence (P54646 whole entry, looked up): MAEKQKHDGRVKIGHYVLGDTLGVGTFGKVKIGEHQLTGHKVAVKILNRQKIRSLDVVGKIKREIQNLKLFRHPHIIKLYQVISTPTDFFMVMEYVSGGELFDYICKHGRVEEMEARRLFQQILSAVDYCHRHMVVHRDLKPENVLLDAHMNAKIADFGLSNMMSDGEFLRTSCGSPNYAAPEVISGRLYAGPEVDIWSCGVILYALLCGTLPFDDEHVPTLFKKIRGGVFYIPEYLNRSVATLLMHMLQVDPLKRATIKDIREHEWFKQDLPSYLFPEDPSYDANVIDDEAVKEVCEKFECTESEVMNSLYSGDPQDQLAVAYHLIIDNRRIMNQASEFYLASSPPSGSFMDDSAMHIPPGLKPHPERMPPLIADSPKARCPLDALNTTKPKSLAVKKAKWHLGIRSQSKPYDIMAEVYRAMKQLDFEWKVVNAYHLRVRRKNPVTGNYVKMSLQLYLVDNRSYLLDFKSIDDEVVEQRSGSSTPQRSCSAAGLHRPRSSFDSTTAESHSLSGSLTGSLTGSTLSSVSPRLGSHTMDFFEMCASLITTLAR
The target is the same in assay [11]. As to conditions: at 1 µM.
The target in assay [12] is T4, NUAK family SNF1-like kinase 1 (Homo sapiens) (UniProt O60285).
T4 sequence (whole entry): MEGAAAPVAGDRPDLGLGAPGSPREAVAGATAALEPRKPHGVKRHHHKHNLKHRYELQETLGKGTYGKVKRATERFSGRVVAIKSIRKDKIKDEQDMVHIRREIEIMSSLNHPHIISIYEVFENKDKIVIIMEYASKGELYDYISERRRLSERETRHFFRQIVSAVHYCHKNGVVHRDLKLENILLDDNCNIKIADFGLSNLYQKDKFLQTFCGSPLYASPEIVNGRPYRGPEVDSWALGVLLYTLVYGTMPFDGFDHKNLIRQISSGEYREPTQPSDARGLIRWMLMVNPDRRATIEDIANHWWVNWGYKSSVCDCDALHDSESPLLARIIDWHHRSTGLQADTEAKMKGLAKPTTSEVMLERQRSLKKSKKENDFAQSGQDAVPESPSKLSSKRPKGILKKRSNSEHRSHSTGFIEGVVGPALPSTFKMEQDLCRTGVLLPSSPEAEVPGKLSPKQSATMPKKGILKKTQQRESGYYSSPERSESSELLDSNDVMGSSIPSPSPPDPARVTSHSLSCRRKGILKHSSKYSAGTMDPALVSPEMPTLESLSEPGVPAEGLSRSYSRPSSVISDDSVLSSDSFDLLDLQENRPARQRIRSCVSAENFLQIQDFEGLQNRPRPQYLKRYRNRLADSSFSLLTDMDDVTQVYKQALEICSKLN
As to conditions: at 0.1 µM.

Assay [13] addresses T4, NUAK family SNF1-like kinase 1 (Homo sapiens). As to conditions: at 1 µM.
Assay [14] concerns the target T5, Serine/threonine-protein kinase BRSK1 (Homo sapiens) (UniProt Q8TDC3).
T5 sequence (whole entry): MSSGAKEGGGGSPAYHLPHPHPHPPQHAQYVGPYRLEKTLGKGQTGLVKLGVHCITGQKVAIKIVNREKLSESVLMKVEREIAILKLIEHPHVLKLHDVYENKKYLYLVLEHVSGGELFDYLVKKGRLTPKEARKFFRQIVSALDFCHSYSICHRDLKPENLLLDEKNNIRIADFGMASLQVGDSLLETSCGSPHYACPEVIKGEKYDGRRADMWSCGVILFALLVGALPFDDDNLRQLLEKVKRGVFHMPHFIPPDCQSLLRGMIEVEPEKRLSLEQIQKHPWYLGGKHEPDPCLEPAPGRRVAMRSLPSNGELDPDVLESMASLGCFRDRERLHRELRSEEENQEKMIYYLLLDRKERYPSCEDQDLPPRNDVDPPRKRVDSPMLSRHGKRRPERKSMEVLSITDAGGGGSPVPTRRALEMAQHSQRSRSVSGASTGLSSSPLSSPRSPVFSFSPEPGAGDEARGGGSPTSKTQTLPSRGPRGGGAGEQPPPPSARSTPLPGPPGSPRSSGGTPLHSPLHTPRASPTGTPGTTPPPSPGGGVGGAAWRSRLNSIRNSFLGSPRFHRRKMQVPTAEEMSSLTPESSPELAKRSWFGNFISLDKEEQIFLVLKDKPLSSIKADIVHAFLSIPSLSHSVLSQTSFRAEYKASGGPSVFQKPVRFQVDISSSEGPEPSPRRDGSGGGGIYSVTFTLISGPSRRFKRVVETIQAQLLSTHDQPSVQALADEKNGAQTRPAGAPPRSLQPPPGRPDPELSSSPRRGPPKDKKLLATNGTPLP
As to conditions: at 0.1 µM.

Assay [15] has as its target T5, Serine/threonine-protein kinase BRSK1 (Homo sapiens). As to conditions: at 1 µM.
The target in assay [16] is T6, Serine/threonine-protein kinase BRSK2 (Homo sapiens) (UniProt Q8IWQ3).
T6 sequence (whole entry): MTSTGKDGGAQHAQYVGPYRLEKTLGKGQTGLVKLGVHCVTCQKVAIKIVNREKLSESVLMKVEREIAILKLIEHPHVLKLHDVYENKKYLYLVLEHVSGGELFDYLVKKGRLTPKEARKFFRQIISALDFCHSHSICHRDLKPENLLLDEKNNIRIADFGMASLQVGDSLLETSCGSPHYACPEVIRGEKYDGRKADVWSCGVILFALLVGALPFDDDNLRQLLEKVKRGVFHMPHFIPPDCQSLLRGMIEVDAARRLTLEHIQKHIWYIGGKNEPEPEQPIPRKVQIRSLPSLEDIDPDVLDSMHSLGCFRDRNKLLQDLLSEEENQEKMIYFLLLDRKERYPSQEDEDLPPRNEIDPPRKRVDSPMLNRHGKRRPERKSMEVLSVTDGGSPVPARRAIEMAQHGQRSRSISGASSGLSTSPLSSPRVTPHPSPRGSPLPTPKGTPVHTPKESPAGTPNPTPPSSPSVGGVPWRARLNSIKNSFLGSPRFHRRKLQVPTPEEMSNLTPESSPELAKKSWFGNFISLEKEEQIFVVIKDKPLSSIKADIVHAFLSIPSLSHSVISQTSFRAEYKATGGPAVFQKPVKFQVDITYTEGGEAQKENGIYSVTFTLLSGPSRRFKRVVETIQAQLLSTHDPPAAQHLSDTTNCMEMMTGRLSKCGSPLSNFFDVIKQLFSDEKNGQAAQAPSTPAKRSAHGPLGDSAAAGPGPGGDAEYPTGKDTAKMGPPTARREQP
As to conditions: at 0.1 µM.

The target of assay [17] is T6, Serine/threonine-protein kinase BRSK2 (Homo sapiens). As to conditions: at 1 µM.
Assay [18] concerns the target Calcium/calmodulin-dependent protein kinase type 1D (Homo sapiens) (UniProt Q8IU85). As to conditions: at 0.1 µM.
For assay [19] the target is unchanged. As to conditions: at 1 µM.
For assay [20], the target named is Calcium/calmodulin-dependent protein kinase type II subunit alpha (Homo sapiens) (UniProt Q9UQM7). As to conditions: at 0.1 µM.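 Further: reported values are averages (mean inhibition of CAMK2A).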
Calcium/calmodulin-dependent protein kinase type II subunit alpha (Homo sapiens), sequence (Q9UQM7 whole entry): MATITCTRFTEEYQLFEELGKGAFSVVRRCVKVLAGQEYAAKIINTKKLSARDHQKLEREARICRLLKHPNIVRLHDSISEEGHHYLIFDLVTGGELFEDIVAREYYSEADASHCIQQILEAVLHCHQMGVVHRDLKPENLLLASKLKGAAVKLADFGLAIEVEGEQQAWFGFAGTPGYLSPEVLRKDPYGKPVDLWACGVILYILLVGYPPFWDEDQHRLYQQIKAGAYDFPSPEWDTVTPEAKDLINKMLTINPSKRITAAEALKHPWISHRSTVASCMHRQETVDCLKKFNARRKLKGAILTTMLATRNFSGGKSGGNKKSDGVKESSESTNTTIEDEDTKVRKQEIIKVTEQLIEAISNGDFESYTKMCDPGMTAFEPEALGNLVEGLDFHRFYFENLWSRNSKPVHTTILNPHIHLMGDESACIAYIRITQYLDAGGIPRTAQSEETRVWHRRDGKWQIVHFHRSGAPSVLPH

This note sets out measurements from ChEMBL document CHEMBL1961873, “Compounds: GSK PKIS; Assays: Nanosyn kinase panel” (2012).

Ribosomal protein S6 kinase alpha-6 (Homo sapiens), sequence (Q9UK32 whole entry): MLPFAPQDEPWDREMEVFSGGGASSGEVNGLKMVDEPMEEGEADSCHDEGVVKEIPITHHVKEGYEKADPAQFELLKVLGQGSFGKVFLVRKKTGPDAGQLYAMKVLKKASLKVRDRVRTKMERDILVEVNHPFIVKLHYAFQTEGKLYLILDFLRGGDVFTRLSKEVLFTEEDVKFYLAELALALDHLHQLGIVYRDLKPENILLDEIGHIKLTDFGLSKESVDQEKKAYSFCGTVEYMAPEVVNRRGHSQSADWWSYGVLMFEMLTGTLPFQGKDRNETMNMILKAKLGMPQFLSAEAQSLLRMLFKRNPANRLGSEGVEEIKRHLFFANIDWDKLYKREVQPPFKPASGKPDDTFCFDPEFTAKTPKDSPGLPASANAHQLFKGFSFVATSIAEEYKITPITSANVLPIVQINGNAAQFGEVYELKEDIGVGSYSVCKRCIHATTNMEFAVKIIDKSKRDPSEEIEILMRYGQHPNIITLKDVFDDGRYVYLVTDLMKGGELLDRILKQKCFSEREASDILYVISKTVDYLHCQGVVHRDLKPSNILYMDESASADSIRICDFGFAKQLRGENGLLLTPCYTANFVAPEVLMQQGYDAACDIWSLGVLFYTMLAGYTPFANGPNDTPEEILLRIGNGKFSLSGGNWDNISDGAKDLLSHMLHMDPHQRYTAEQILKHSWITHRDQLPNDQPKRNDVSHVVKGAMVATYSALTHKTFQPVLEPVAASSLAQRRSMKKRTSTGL
5'-AMP-activated protein kinase catalytic subunit alpha-1 (Homo sapiens), sequence (Q13131 whole entry, looked up): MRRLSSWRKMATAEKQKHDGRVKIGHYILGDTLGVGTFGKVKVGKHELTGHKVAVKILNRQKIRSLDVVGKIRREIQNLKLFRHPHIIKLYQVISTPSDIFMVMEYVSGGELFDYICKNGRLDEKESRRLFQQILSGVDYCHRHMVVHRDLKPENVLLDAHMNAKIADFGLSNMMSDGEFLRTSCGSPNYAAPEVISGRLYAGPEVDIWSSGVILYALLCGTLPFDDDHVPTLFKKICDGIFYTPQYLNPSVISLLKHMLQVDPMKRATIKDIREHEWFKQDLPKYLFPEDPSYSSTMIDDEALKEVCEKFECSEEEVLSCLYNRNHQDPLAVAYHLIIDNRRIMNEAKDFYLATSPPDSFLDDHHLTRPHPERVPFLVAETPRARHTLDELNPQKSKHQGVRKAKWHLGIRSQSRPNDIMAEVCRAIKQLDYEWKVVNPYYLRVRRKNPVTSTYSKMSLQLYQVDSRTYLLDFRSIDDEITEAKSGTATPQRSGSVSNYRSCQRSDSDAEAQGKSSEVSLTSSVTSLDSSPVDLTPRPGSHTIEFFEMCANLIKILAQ
Calcium/calmodulin-dependent protein kinase type 1D (Homo sapiens), sequence (Q8IU85 whole entry, looked up): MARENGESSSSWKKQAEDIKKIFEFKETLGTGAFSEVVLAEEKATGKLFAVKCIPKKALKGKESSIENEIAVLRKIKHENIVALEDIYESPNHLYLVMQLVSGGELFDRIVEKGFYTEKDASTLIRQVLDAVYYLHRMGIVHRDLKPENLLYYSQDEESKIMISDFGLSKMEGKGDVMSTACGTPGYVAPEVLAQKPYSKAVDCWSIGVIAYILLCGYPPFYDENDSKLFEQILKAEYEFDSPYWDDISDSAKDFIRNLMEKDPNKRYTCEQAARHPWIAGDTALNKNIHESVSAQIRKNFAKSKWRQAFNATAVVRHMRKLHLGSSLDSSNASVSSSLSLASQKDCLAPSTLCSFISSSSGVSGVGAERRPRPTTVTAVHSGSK

As a reminder, the inhibition is the relative decrease from the control value, in per cent. Regarding `CCn1c(-c2nonc2N)nc2c(C#CC(C)(C)O)ncc(OC[C@@H]3CCCN3)c21`, the inhibition in [1] stood at 8.09%; in assay [2], 1.28%; in assay [3], 2.09%; in [4], 3.27%; in assay [5] it was 2.29%; in [6], 12.7%. Besides, the inhibition turned out to be 47.4% in assay [7]; 6% in assay [8]; 39.3% in assay [9]; 0.91% in assay [10]; 4.25% in [11]; 6.58% in assay [12]. The inhibition in assay [13] was 34.4%; in assay [14] it was -0.75%; in [15] it was 1.83%; in assay [16] it was 0.98%; in assay [17], 1.11%; in assay [18] it was 0.27%. Moreover, the inhibition in assay [19] is 0.84%; in assay [20], 1.28%.
For `COc1cccc(COc2cc(-n3cnc4ccccc43)sc2C(N)=O)c1`, the inhibition was 2.04% in assay [1]; 3.04% in assay [2]; 0.63% in assay [3]; -0.02% in assay [4]; -0.45% in assay [5]; -1.95% in assay [6]. Besides, the inhibition is -0.21% in [7]; 0.92% in [8]; 2.35% in assay [9]; -0.66% in [10]; 1.39% in [11]; -2.73% in assay [12]. Moreover, the inhibition in assay [13] is 8.04%; in assay [14], -0.43%; in assay [15] it was 5.63%; in [16], 0.26%; in assay [17], 4.17%; in assay [18], 0.91%. The inhibition in assay [19] was 0.38%; in assay [20], 0.37%.
For the molecule `CCn1c(-c2nonc2N)nc2c(C#CC(C)(C)O)ncc(OCC3CCNCC3)c21`, the inhibition in [1] came out at 7.82%; in assay [2], 5.12%; in assay [3] it was 10.5%; in assay [4], 2.67%; in [5], 8.07%; in [6] it was 21.6%. Also, the inhibition in assay [7] was 67.4%; in assay [8], 13.8%; in assay [9], 51.9%; in [10], 3.32%; in assay [11] it was 16.1%; in assay [12] it was 6.78%. Further, the inhibition in assay [13] was 37.2%; in assay [14], 0.32%; in [15], 6.72%; in assay [16], 2.53%; in assay [17], 10.8%; in assay [18] it was -0.03%. Further, the results for the inhibition in [19] and in assay [20] were 0.97% and 3.5%, respectively.
